# This is part of a sample that, as a whole, favours compounds with a hit. Of some 83,000 tested, about 20% had one in any assay.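 Method: cells in 96-well plates; compound added at one concentration; 48 h incubation; percent growth measured; values under 10 scored active.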 Unmarked numbers belong to inactive results. Calls of active or inactive are those of the source.
# Tested on: UO-31 renal
# Test: NCI-60 one-dose screen, 48 h (100 = growth as untreated, 0 = no growth, -100 = all killed)
# Conditions: 10 µM unless noted
row,Structure (SMILES),growth
1,COc1cc2c(Oc3ccc(NC(=O)C4(C(=O)Nc5ccc(F)cc5)CC4)cc3F)ccnc2cc1OCCCN1CCOCC1,-74.4% (active)
2,Cc1c(NC(=O)OC[C@@H]2COCCN2)cn2ncnc(Nc3ccc4c(cnn4Cc4cccc(F)c4)c3)c12,-40.5% (active)
3,Cc1nc(NC(=O)N2CCC[C@H]2C(N)=O)sc1-c1ccnc(C(C)(C)C(F)(F)F)c1,25.1%
4,COc1cc(NCCCN)c2ncccc2c1,63.4%
5,Cc1cc(Nc2ncc(Cl)c(Nc3ccccc3S(=O)(=O)C(C)C)n2)c(OC(C)C)cc1C1CCNCC1,-96.4% (active)

# Tested on: TK-10 renal
# Test: as above
# Conditions: 10 µM unless noted
row,Structure (SMILES),growth
1,O=C1C=CC2(NN=C(c3ccccc3)N2c2ccc(Cl)cc2)c2cccc(O)c21 (stereo not drawn),100%
2,CNC(=O)c1ccc(Nc2ncc(C(F)(F)F)c(NCc3nccnc3N(C)S(C)(=O)=O)n2)cc1,-21.5% (active)
3,CN(C)C/C=C/C(=O)Nc1cc2c(Nc3ccc(F)c(Cl)c3)ncnc2cc1O[C@H]1CCOC1,-10.4% (active)
4,COc1cc(Nc2c(C#N)cnc3cc(OCCCN4CCN(C)CC4)c(OC)cc23)c(Cl)cc1Cl,29.8%
5,Cc1oc2c(C(=O)N/N=C\c3ccc(O)cc3O)c[nH]c2c1C,6.21% (active)
6,COc1c(OCCCN2CCOCC2)ccc2c3n(c(=NC(=O)c4cnc(N)nc4)nc12)CCN3,-21% (active)
7,c1cn2cc(-c3ccc4cn[nH]c4c3)nc(Nc3ccc(N4CCOCC4)cc3)c2n1,76.1%
8,CN1CCN(CCOc2cc(OC3CCOCC3)c3c(Nc4c(Cl)ccc5c4OCO5)ncnc3c2)CC1,5.06% (active)
